According to PubChem BioAssay (NCATS):
Records with an inconclusive call do not appear. The source holds several records for some structures; these can differ, active in one and inactive in another. Active and inactive are the calls of the source. Calls follow the shape of the dose curve; as a rule, active = well fitted curve in the direction sought with a large enough effect; inconclusive = small, poorly fitted or top-dose-only effect, or another doubt; inactive = no such curve, though single readings can be large; an effect the other way counts as inactive or inconclusive. Where a SMILES comes first, the peptide text is derived from it. [ ]: non-standard residue; d: D form. pGlu = O=C1CC[C@@H](C(=O)O)N1

What was measured:
UISO = assay: qHTS assay to identify novel small-molecules to repurpose for Merkel cell carcinoma treatment (AID 1296009); settings: MCC and control cell lines, CellTiter-Glo viability, 72 h; series mostly up to 46 µM; also: nearly all actives have a fitted effect of over 60% in size
In short: (§1)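 72 hr, 37 degree celsius; NPC 8-pt / MIPE 11-pt dose response; compound pinned in DMSO; CellTiter-Glo, 10 min RT, luminescence; normalized to no-cell and DMSO controls.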

WaGa = assay: as above; settings: MCC and control cell lines, CellTiter-Glo viability, 72 h; series mostly up to 46 µM
In short: as §1

C33A = assay: Primary qHTS to identify gynecologic anti-cancer compounds using libraries of approved drugs and bioactive compounds (AID 1345084); settings: Gynecologic cancer cell panel viability, ATPlite luminescence, 48 h; series mostly up to 57.5 µM; also: nearly all actives have a fitted effect of over 55% in size
In short: (§2)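 48 h compound exposure at 37 C, 5% CO2; five-point qHTS. ATPlite luminescence readout of cell ATP.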

CASKI = assay: as above; settings: Gynecologic cancer cell panel viability, ATPlite luminescence, 48 h; series mostly up to 57.5 µM
In short: as §2

Es-2 = assay: as above; settings: Gynecologic cancer cell panel viability, ATPlite luminescence, 48 h; series mostly up to 57.5 µM
In short: as §2

HeLa = assay: as above; settings: Gynecologic cancer cell panel viability, ATPlite luminescence, 48 h; series mostly up to 57.5 µM
In short: as §2

Hek293T = assay: as above; settings: Gynecologic cancer cell panel viability, ATPlite luminescence, 48 h, control line for the selectivity index; series mostly up to 57.5 µM
In short: as §2

JEG-3 = assay: as above; settings: Gynecologic cancer cell panel viability, ATPlite luminescence, 48 h; series mostly up to 57.5 µM
In short: as §2

CAOV3 = assay: as above; settings: Gynecologic cancer cell panel viability, ATPlite luminescence, 48 h; series mostly up to 57.5 µM
In short: as §2

Measured: Potency
Potency is read from the fitted curve at half-maximal effect.

CC(C)C(=O)Nc1cccc(C2CN3CCSC3=N2)c1 (stereo not drawn)
not listed: CAOV3
inactive: all other assays above

O=C(CCCl)NCCc1ccccc1
not listed: CAOV3
inactive: all other assays above

COc1ccc(OC(=O)N(CC(=O)O)Cc2ccc(OCCc3nc(-c4ccccc4)oc3C)cc2)cc1
not listed: CAOV3
inactive: all other assays above

CC(C)C(=O)Nc1cccc(C(F)(F)F)c1
not listed: CAOV3
inactive: all other assays above

CC(=O)OCC(=O)[C@@]1(O)CCC2C3CCC4=CC(=O)CC[C@]4(C)C3[C@@H](O)C[C@@]21C (stereo partly drawn)
not listed: CAOV3
inactive: all other assays above

COc1cc(C(=O)OC(COCCC(C)C)CN2CCOCC2)cc(OC)c1OC (stereo not drawn)
not listed: CAOV3
inactive: all other assays above

C=C(C)C(=O)OCC(O)CO (stereo not drawn)
not listed: CASKI
inactive: all other assays above

CCC(=O)O[C@H]1[C@H](O[C@@H]2[C@@H](C)[C@H](O[C@H]3C[C@@](C)(OC)[C@@H](O)[C@H](C)O3)[C@@H](C)C(=O)O[C@H](CC)[C@@](C)(O)[C@H](O)[C@@H](C)C(=O)[C@H](C)C[C@@]2(C)O)O[C@H](C)C[C@@H]1N(C)C
not listed: Hek293T
inactive: all other assays above

O=C1OC2(c3ccccc31)c1cc(I)c(O)c(I)c1Oc1c2cc(I)c(O)c1I
not listed: CAOV3
inactive: all other assays above

CC1(C)O[C@@H]2C[C@H]3[C@@H]4C[C@H](F)C5=CC(=O)C=C[C@]5(C)[C@@]4(F)[C@@H](O)C[C@]3(C)[C@]2(C(=O)CO)O1
not listed: CAOV3
inactive: all other assays above

Cc1onc(-c2ccccc2)c1C(=O)Cl
not listed: CAOV3
inactive: all other assays above

CC(C)Cc1ccc(C(C)C(=O)OCc2ccccn2)cc1 (stereo not drawn)
not listed: CAOV3
inactive: all other assays above

Cc1ccc(Cl)c(OCC(O)CNC(C)(C)C)c1 (stereo not drawn)
not listed: Hek293T
inactive: all other assays above

CN1C(=O)c2ccccc2C1=O
not listed: JEG-3 | CAOV3
inactive: all other assays above

Cc1onc(-c2c(Cl)cccc2Cl)c1C(=O)Cl
not listed: CAOV3
inactive: all other assays above

Cc1cc(C(C)(C)C)c(O)c(C(C)(C)C)c1
not listed: CAOV3
inactive: all other assays above

CC[C@@H]([C@H](C)O)n1ncn(-c2ccc(N3CCN(c4ccc(OC[C@@H]5CO[C@@](Cn6cncn6)(c6ccc(F)cc6F)C5)cc4)CC3)cc2)c1=O
inactive: UISO | WaGa | CAOV3 | HeLa | JEG-3
active: C33A 11.2 µM

C[C@H]1C[C@H](O)c2ccsc2S1(=O)=O
not listed: CAOV3
inactive: all other assays above

O=C(NO)c1ccccc1
active: WaGa 32.6 µM
not listed: CAOV3
inactive: all other assays above

O=C(Oc1ccccc1)c1cccc(C(=O)Oc2ccccc2)c1
not listed: Hek293T
inactive: all other assays above

CC(C)=CCC/C(C)=C/CC/C(C)=C/C(=O)OCC(=O)[C@@]1(O)CC[C@H]2[C@@H]3CCC4=CC(=O)C=C[C@]4(C)[C@H]3[C@@H](O)C[C@@]21C
active: Hek293T 35.5 µM
not listed: Es-2
inactive: all other assays above

COCCc1ccc(OCC2CO2)cc1 (stereo not drawn)
not listed: CAOV3
inactive: all other assays above

O=C(CCC1CCN(Cc2ccccc2)CC1)c1ccc2c(c1)NCCCC2
not listed: CAOV3
inactive: all other assays above

COC(=O)C1=C(C)NC(C)=C(C(=O)OCCc2ccc(N3CCN(C(c4ccccc4)c4ccccc4)CC3)cc2)C1c1cccc([N+](=O)[O-])c1 (stereo not drawn)
inactive: all assays above

O=C(OCC1(COC(=O)c2cccnc2)CCCC(COC(=O)c2cccnc2)(COC(=O)c2cccnc2)C1O)c1cccnc1
not listed: CAOV3
inactive: all other assays above

O=C(c1ccco1)N1CCNCC1
not listed: CAOV3
inactive: all other assays above

O=[N+]([O-])c1cncn1CCN1CCOCC1
not listed: CAOV3
inactive: all other assays above

CN(C)C(=O)CNC(=O)Cc1ccccc1
inactive: all assays above

O=C(CCCCCCCCC#CI)Oc1ccccc1
active: WaGa 11.9 µM
not listed: CAOV3
inactive: all other assays above

C[C@@H](C1=C(CCN(C)C)Cc2ccccc21)c1ccccn1
not listed: Hek293T
inactive: all other assays above

Brc1ccccc1-c1ccccc1
not listed: CAOV3
inactive: all other assays above

CC(=O)N(CC(=O)N(C)C)c1ccccc1
not listed: CASKI | JEG-3 | CAOV3
inactive: all other assays above

CC(=O)/C=C/C=C1/C2CCC(C2)C1(C)C (stereo not drawn)
not listed: WaGa
inactive: all other assays above

O=C(Nc1ccc(Cl)cc1)Nc1ccc(Cl)c(Cl)c1
inactive: CASKI
active: UISO 10.6 µM | WaGa 21.1 µM

Nc1cccc2c(N)cccc12
active: UISO 10.9 µM | WaGa 19.3 µM
inactive: Es-2 | HeLa | Hek293T

Cc1nc2n(c(=O)c1CCN1CCC(C(=O)c3ccc(F)cc3)CC1)CCS2
not listed: WaGa
inactive: all other assays above

COCCOCC(OC)OC
not listed: CAOV3
inactive: all other assays above

COc1ccc2c(c1)c(CC(=O)OC/C=C(\C)CC/C=C(\C)CCC=C(C)C)c(C)n2C(=O)c1ccc(Cl)cc1
not listed: WaGa
inactive: all other assays above

OC1(c2ccc(Cl)c(C(F)(F)F)c2)CCN(CCCC(c2ccc(F)cc2)c2ccc(F)cc2)CC1
25.1 µM (active) and inactive: Es-2 | HeLa
active: UISO 10.6 µM | WaGa 15 µM

CCCC(=O)Nc1ccc(O)c(C(C)=O)c1
not listed: CAOV3
inactive: all other assays above

CCOC(=O)C1=C(C)NC(C)=C(C(=O)OCC)C1c1ccccc1/C=C/C(=O)OC(C)(C)C
active: UISO 26.6 µM | WaGa 23.7 µM
inactive: Es-2 | HeLa | Hek293T | JEG-3

CCNC(=O)[C@@H]1CCCN1C(=O)[C@H](CCCN=C(N)N)NC(=O)[C@H](CC(C)C)NC(=O)CNC(=O)[C@H](Cc1ccc(O)cc1)NC(=O)[C@H](CO)NC(=O)[C@H](Cc1c[nH]c2ccccc12)NC(=O)[C@H](Cc1cnc[nH]1)NC(=O)[C@@H]1CCC(=O)N1 ([pGlu]HWSYGLRP-NHEt)
not listed: CAOV3
inactive: all other assays above

O=C(c1cc(O)c(O)c(O)c1)c1ccc(O)c(O)c1O
not listed: WaGa
inactive: all other assays above

CC(=O)OCC[N+](C)(C)C
not listed: WaGa
inactive: all other assays above

CC(=O)[C@@]1(O)CC[C@H]2[C@@H]3C[C@H](C)C4=CC(=O)CC[C@]4(C)[C@H]3CC[C@@]21C
not listed: CAOV3
inactive: all other assays above

C[C@H](CN1CCCC1)C(=O)c1ccc(C(F)(F)F)cc1
not listed: C33A | CAOV3
inactive: all other assays above

c1ccc(C(O[C@H]2CCCN(CCc3ccc4c(c3)OCO4)C2)c2ccccc2)cc1
not listed: WaGa
inactive: all other assays above

COC(=O)C1=C(C)NC(COC(N)=O)=C(C(=O)OC(C)C)C1c1cccc(Cl)c1Cl (stereo not drawn)
not listed: WaGa
inactive: all other assays above

CC(C)OC(=O)c1cc2c(OCC(O)CNC(C)(C)C)cccc2[nH]1 (stereo not drawn)
not listed: HeLa | Hek293T | CAOV3
inactive: all other assays above

Cc1cc2nc3ccc(=[N+](C)C)cc-3sc2cc1N
active: UISO 1.68 µM | WaGa 0.668 µM | C33A 3.98 µM | CASKI 12.6 µM | Es-2 14.1 µM | Hek293T 14.1 µM

Oc1cccc2[nH]ccc12
active: UISO 26.6 µM
not listed: WaGa
inactive: all other assays above

COc1ccc2cc(C=O)ccc2c1
not listed: CAOV3
inactive: all other assays above

OCc1c[nH]c2ccccc12
active: UISO 10.9 µM | C33A 35.5 µM

CC[C@@]1(O)C(=O)OCc2c1cc1n(c2=O)Cc2c-1nc1ccccc1c2/C=N/OC(C)(C)C
inactive: HeLa | JEG-3
active: UISO 0.168 µM | WaGa 0.0266 µM | Hek293T 0.355 µM

O=C(O)CNC(=O)CNC(=O)CNC(=O)CSC(=O)c1ccccc1
not listed: C33A | CAOV3
inactive: all other assays above
